Our source for the binding signal values is PMC7862700, “An all-to-all approach to the identification of sequence-specific readers for epigenetic DNA modifications on cytosine”.

Common to all, as to experiment: DAPPL (digital affinity profiling via proximity ligation, sequencing); 10 mM Tris-HCl pH 7.5, 50 mM NaCl, 1 mM DTT, 4% glycerol, room temperature, 30 min; GST-TFs on glutathione beads, 16-mer random dsDNA library, 0.1% formaldehyde crosslink after washing; high values mean tight binding
Conditions in all cases: protein: recombinant; tags: N-terminal GST; dsDNA, one strand shown

For one test, the target named is T1, FLI1 (Homo sapiens, UniProt Q01543 1-452).
T1 sequence: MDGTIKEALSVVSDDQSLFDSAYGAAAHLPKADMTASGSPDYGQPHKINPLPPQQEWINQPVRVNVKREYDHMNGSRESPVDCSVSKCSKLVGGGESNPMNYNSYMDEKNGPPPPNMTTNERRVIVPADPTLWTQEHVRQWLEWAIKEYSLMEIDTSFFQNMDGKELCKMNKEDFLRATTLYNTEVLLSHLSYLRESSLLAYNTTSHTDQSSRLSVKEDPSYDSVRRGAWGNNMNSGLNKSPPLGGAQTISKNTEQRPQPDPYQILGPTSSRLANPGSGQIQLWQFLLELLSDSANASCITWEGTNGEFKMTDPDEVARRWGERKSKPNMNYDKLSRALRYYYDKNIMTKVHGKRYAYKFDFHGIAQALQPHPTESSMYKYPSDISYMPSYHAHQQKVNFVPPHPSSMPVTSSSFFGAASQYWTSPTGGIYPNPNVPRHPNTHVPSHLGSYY
An outline of the steps:
(§1)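 Yeast served to express human transcription factors as GST fusions, which were then captured on glutathione beads and labelled with DNA barcodes. Pooled with a tag-only sample, they were incubated with 200 nmole of a 16-mer random double-stranded DNA library for 30 min at room temperature in Tris/NaCl/DTT/glycerol buffer, washed, crosslinked with 0.1% formaldehyde, ligated by proximity, amplified by PCR and sequenced. Dividing each hexamer's read frequency for a factor by its frequency for the tag-only sample gives the binding signal.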

In another test the target is T2, ELK1 (Homo sapiens, UniProt P19419 1-428).
T2 sequence: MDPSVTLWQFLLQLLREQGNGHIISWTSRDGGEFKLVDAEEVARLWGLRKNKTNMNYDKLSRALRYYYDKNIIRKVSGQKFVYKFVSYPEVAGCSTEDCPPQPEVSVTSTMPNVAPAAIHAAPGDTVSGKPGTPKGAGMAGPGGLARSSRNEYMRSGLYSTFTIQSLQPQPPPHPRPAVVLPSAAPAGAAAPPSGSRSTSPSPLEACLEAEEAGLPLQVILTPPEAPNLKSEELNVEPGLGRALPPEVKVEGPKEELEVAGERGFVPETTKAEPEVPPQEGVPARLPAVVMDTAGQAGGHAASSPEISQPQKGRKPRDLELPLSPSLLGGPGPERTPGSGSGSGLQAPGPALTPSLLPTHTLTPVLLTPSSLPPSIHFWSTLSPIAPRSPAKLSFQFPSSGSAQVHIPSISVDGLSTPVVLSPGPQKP
An outline of the steps: as §1

A further test addresses T3, GABPA (Homo sapiens, UniProt Q06546 1-454).
T3 sequence: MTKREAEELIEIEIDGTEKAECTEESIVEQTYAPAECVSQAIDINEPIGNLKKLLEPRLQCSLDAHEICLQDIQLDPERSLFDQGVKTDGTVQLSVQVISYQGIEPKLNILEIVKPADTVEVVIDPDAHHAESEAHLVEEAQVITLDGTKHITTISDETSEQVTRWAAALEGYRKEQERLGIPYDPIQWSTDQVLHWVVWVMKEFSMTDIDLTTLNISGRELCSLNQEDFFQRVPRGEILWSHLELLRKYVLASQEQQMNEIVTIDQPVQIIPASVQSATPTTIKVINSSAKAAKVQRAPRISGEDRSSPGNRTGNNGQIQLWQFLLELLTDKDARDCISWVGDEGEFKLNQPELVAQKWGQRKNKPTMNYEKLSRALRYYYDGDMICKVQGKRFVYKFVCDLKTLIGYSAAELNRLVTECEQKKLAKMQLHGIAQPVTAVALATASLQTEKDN
An outline of the steps:
as §1

The target of a further test is T4, ERG (Homo sapiens, UniProt P11308 1-479).
T4 sequence: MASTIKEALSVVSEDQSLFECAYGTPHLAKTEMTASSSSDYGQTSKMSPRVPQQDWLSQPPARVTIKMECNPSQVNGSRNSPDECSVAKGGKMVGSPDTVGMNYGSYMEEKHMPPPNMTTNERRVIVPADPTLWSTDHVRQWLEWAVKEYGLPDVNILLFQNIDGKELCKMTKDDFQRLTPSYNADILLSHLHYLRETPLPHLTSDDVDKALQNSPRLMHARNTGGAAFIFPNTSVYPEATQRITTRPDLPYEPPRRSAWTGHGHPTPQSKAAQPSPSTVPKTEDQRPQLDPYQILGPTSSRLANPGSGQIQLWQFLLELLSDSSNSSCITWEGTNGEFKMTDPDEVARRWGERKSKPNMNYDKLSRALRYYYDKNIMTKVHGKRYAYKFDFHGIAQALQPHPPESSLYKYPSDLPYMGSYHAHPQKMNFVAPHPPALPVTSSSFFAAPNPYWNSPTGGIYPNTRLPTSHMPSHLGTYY
The procedure, abridged:
as §1

The next test deals with ELF1 (Homo sapiens, UniProt P32519 1-619). An outline of the steps: as §1
Chain of ELF1 (P32519 whole entry): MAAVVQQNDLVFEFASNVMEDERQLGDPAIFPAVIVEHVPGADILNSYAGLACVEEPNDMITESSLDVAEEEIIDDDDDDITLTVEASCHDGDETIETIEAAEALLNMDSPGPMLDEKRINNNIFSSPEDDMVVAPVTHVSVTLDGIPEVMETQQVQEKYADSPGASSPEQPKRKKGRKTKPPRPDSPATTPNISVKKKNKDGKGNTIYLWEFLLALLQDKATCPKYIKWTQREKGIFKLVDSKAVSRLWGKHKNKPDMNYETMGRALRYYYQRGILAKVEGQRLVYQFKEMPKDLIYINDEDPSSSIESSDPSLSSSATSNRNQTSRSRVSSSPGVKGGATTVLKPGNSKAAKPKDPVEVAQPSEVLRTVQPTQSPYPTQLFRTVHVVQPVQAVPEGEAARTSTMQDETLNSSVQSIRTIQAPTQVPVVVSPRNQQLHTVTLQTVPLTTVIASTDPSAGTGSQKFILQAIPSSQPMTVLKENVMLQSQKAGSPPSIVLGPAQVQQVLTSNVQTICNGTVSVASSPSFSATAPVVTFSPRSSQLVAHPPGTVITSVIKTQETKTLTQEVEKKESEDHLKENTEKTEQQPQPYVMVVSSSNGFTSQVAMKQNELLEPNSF
Another test addresses T5, EHF (Homo sapiens, UniProt Q9NZC4 1-300).
T5 sequence: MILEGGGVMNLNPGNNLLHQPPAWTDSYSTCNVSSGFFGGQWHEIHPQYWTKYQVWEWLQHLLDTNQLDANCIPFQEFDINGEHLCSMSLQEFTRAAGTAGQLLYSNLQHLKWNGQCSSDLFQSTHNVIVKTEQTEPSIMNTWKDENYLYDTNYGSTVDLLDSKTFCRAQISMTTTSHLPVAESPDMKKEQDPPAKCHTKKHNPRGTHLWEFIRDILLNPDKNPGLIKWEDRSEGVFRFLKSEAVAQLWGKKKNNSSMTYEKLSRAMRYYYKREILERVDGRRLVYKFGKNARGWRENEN
An outline of the steps:
as §1

In a further test the target is SPI1 (Homo sapiens, UniProt P17947 1-270). An outline of the steps: as §1
The target of a further test is SPIB (Homo sapiens, UniProt Q01892 1-262). The procedure, abridged: as §1
Chain of SPIB (Q01892 whole entry): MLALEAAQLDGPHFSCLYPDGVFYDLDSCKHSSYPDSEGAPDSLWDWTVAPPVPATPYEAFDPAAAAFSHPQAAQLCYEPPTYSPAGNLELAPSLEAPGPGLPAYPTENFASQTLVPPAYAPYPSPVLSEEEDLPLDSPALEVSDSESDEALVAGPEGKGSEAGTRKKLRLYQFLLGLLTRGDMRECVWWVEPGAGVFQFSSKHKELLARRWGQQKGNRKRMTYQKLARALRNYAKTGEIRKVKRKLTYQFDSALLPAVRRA
In the next test the target is T6, ELK3 (Homo sapiens, UniProt P41970 1-407).
T6 sequence: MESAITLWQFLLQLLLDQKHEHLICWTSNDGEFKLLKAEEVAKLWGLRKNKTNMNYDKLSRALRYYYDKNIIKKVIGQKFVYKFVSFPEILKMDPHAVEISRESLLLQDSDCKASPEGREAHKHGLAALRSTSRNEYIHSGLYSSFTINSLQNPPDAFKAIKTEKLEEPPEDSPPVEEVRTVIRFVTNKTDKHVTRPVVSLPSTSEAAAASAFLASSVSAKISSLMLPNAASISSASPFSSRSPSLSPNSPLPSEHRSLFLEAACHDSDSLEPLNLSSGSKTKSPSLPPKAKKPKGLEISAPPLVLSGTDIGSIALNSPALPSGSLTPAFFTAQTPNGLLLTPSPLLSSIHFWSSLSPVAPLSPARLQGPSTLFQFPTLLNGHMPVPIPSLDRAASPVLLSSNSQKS
The procedure, abridged:
as §1

On to TTTTGG, for which the binding signal is 1.35 fold enrichment (6-mer frequency, TF over GST control) with FLI1; 1.42 fold enrichment (6-mer frequency, TF over GST control) in the test with ELK1; 1.47 fold enrichment (6-mer frequency, TF over GST control) in the test with GABPA; 1.26 fold enrichment (6-mer frequency, TF over GST control) with ERG; 1.36 fold enrichment (6-mer frequency, TF over GST control) with ELF1; 1.37 fold enrichment (6-mer frequency, TF over GST control) with EHF. For the same sequence, the binding signal with SPI1 was 1.5 fold enrichment (6-mer frequency, TF over GST control); with SPIB, 1.63 fold enrichment (6-mer frequency, TF over GST control); with ELK3, 1.31 fold enrichment (6-mer frequency, TF over GST control).

For the sequence TAAGTA, the binding signal with FLI1 was 1.21 fold enrichment (6-mer frequency, TF over GST control); with ELK1, 1.26 fold enrichment (6-mer frequency, TF over GST control); with GABPA it was 1.28 fold enrichment (6-mer frequency, TF over GST control); in the test with ERG, 1.22 fold enrichment (6-mer frequency, TF over GST control); in the test with ELF1 it was 1.24 fold enrichment (6-mer frequency, TF over GST control); in the test with EHF, 1.19 fold enrichment (6-mer frequency, TF over GST control). The binding signal with SPI1 was 1.16 fold enrichment (6-mer frequency, TF over GST control); in the test with SPIB it was 1.22 fold enrichment (6-mer frequency, TF over GST control); with ELK3 it was 1.22 fold enrichment (6-mer frequency, TF over GST control).

For the sequence CCATAT, the binding signal in the test with FLI1 is 1.23 fold enrichment (6-mer frequency, TF over GST control); with ELK1, 1.24 fold enrichment (6-mer frequency, TF over GST control); in the test with GABPA, 1.19 fold enrichment (6-mer frequency, TF over GST control); in the test with ERG, 1.37 fold enrichment (6-mer frequency, TF over GST control); with ELF1, 1.22 fold enrichment (6-mer frequency, TF over GST control); with EHF, 1.22 fold enrichment (6-mer frequency, TF over GST control). The binding signal is 1.16 fold enrichment (6-mer frequency, TF over GST control) with SPI1; 1.26 fold enrichment (6-mer frequency, TF over GST control) in the test with SPIB; 1.26 fold enrichment (6-mer frequency, TF over GST control) in the test with ELK3.

For the sequence CCCGTA, the binding signal with FLI1 was 1.14 fold enrichment (6-mer frequency, TF over GST control); in the test with ELK1 it was 1.11 fold enrichment (6-mer frequency, TF over GST control); with GABPA, 1.2 fold enrichment (6-mer frequency, TF over GST control); with ERG it was 1.2 fold enrichment (6-mer frequency, TF over GST control); with ELF1, 1.25 fold enrichment (6-mer frequency, TF over GST control); in the test with EHF, 1.24 fold enrichment (6-mer frequency, TF over GST control). For the same sequence, the binding signal is 1.19 fold enrichment (6-mer frequency, TF over GST control) with SPI1; 1.14 fold enrichment (6-mer frequency, TF over GST control) in the test with SPIB; 1.32 fold enrichment (6-mer frequency, TF over GST control) with ELK3.

As for AACTCG, the binding signal with FLI1 is 1.41 fold enrichment (6-mer frequency, TF over GST control); with ELK1, 1.33 fold enrichment (6-mer frequency, TF over GST control); in the test with GABPA, 1.4 fold enrichment (6-mer frequency, TF over GST control); with ERG, 1.32 fold enrichment (6-mer frequency, TF over GST control); with ELF1, 1.39 fold enrichment (6-mer frequency, TF over GST control); in the test with EHF, 1.28 fold enrichment (6-mer frequency, TF over GST control). The binding signal with SPI1 was 1.4 fold enrichment (6-mer frequency, TF over GST control); with SPIB, 1.37 fold enrichment (6-mer frequency, TF over GST control); with ELK3, 1.24 fold enrichment (6-mer frequency, TF over GST control).

TTTGCT: the binding signal in the test with FLI1 is 1.25 fold enrichment (6-mer frequency, TF over GST control); with ELK1, 1.17 fold enrichment (6-mer frequency, TF over GST control); in the test with GABPA, 1.29 fold enrichment (6-mer frequency, TF over GST control); with ERG, 1.18 fold enrichment (6-mer frequency, TF over GST control); in the test with ELF1, 1.21 fold enrichment (6-mer frequency, TF over GST control); with EHF, 1.18 fold enrichment (6-mer frequency, TF over GST control). Besides, the binding signal with SPI1 is 1.21 fold enrichment (6-mer frequency, TF over GST control); with SPIB it was 1.24 fold enrichment (6-mer frequency, TF over GST control); with ELK3, 1.25 fold enrichment (6-mer frequency, TF over GST control).

Regarding CTTAGG, the binding signal with FLI1 is 1.1 fold enrichment (6-mer frequency, TF over GST control); with ELK1, 1.12 fold enrichment (6-mer frequency, TF over GST control); with GABPA, 1.15 fold enrichment (6-mer frequency, TF over GST control); in the test with ERG it was 1.19 fold enrichment (6-mer frequency, TF over GST control); with ELF1 it was 1.17 fold enrichment (6-mer frequency, TF over GST control); in the test with EHF it was 1.14 fold enrichment (6-mer frequency, TF over GST control). Besides, the binding signal is 1.09 fold enrichment (6-mer frequency, TF over GST control) with SPI1; 1.08 fold enrichment (6-mer frequency, TF over GST control) with SPIB; 1.05 fold enrichment (6-mer frequency, TF over GST control) with ELK3.

Take CTTGCG: the binding signal with FLI1 was 1.44 fold enrichment (6-mer frequency, TF over GST control); in the test with ELK1 it was 1.42 fold enrichment (6-mer frequency, TF over GST control); in the test with GABPA, 1.32 fold enrichment (6-mer frequency, TF over GST control); with ERG, 1.35 fold enrichment (6-mer frequency, TF over GST control); in the test with ELF1, 1.39 fold enrichment (6-mer frequency, TF over GST control); with EHF, 1.41 fold enrichment (6-mer frequency, TF over GST control). In addition, the binding signal is 1.34 fold enrichment (6-mer frequency, TF over GST control) with SPI1; 1.4 fold enrichment (6-mer frequency, TF over GST control) with SPIB; 1.44 fold enrichment (6-mer frequency, TF over GST control) in the test with ELK3.
